For 53 molecules, INHIBITION results are on record in ChEMBL document CHEMBL4513216, “Probing the Open Global Health Chemical Diversity Library for Multistage-Active Starting Points for Next-Generation Antimalarials” (ACS Infect Dis, 2020).

Screen size: about 68,000 compounds; about 2,700 (4%) showed an effect of 50% or more. The list comes from a sample in which strong results are over-represented; it also holds similar structures and randomly drawn compounds.

The test system of the assay is Plasmodium berghei. Nature of the assay: Screen against P. berghei liver stage (PbLuc), transformed with Luciferase, at 2uM. The assay is classed as functional, HepG2. The following applies: tested at 2 uM.
Take `CSCCc1n[nH]c2c1CN(S(=O)(=O)c1cn(C)c(C)n1)CC2`: the INHIBITION came out at 41.07%.

In the case of `NCC1CCCCN1Cc1cc(O)c2cccc(F)c2n1` (stereo not drawn), the INHIBITION was determined as -20.95%.

`O=C(Nc1cccc2c1CCCC2)c1cccnc1N1CCCNCC1`: the INHIBITION is 65.7%.

On to `COc1ccccc1C1Cn2ccnc2CN1Cc1c[nH]nc1C` (stereo not drawn), for which the INHIBITION was -67.25%.

`COC(=O)C(CNC(=O)Nc1nncs1)Cc1cccc(C)c1` (stereo not drawn): the INHIBITION is given as 12.17%.

On to `CC(C)C(C)N(C(=O)c1cc2c([nH]c1=O)CCCC2=O)C1CC1` (stereo not drawn), for which the INHIBITION is reported as 72.49%.

With `CC(C)n1nc(CNc2ncccn2)c2c1CN(C1CCOCC1)CC2`, the INHIBITION worked out at 38.49%.

Regarding `COc1ccc(NC(=O)C2CCCO2)cc1OCc1cccnc1` (stereo not drawn), the INHIBITION is given as 61%.

For `FC(F)(F)c1n[nH]c2c1CN(Cc1cn3ccccc3n1)CC2`, the INHIBITION is -7.14%.

Regarding `Cc1cc(C(=O)N2C[C@@H]3C(CN(C)CCCn4cccn4)[C@@H]3C2)c(C)o1` (stereo partly drawn), the INHIBITION was found to be -6.53%.

As to `COCc1nnc(-c2cccc(C(=O)N(C)CC(C)(C)C)c2)o1`, the INHIBITION worked out at 62.51%.

For `CCc1n[nH]c(C2CN(C(=O)c3cnc(C)nc3CC)CCO2)n1` (stereo not drawn), the INHIBITION is recorded as 39.07%.

With `O=C(C1CCCO1)N1CCC(n2cc(-c3ccsc3)nn2)CC1` (stereo not drawn), the INHIBITION is reported as 7.67%.

As for `CC(C)(C(=O)N1CCCC(OCc2cccnc2)C1)n1cccc1` (stereo not drawn), the INHIBITION is recorded as 27.81%.

As to `Cn1cc(-c2csc(N3CCOCC3)n2)cn1`, the INHIBITION is on record as 13.35%.

On to `Cc1ncsc1C(=O)NC1CCN(Cc2ccc(C(N)=O)cc2)CC1`, for which the INHIBITION amounted to -2.82%.

`CNC(=O)c1noc(CN2CC[C@](C)(O)[C@H](C)C2)n1`: the INHIBITION is listed as -44.85%.

In the case of `NC(=O)CC1CCN(CC(O)c2ccc(Br)cc2)CC1` (stereo not drawn), the INHIBITION is -58.06%.

`COCc1nc(C(=O)N2CCCC(n3ccnc3)C2)cs1` (stereo not drawn): the INHIBITION came to 28.54%.

With `Cc1n[nH]c(C)c1CCC(=O)NCC1COc2ccccc2C1` (stereo not drawn), the INHIBITION was 11.19%.

In the case of `COCCO[C@H]1CCN(C(=O)c2ccsc2)[C@H]1Cc1cnn(C)c1`, the INHIBITION is -10.92%.

For `O=C(Nc1cnn(CCN2CCOCC2)c1)c1cc(F)ccc1F`, the INHIBITION amounted to 53.03%.

For `O=c1[nH]c(-c2ccc(F)cc2)nc2c1CCNC2`, the INHIBITION was 53.66%.

In the case of `CN1CCC(n2nc(Cc3cccs3)nc2-c2ccncc2)CC1`, the INHIBITION stood at 21.97%.

For the molecule `CCc1ncc2c(n1)CN(Cc1nnc(Cc3ccccc3)o1)CC2`, the INHIBITION is -11.33%.

On to `CCCN1CCC[C@]2(CCC(=O)N2Cc2ccncc2)[C@H]1CC`, for which the INHIBITION is 32.59%.

As for `CCN1CCN(c2ccc(CNC(=O)c3ccccc3F)cn2)CC1`, the INHIBITION was 20.41%.

Consider `CC[C@@H]1N(Cc2ccc(F)cc2)CCC[C@]12CCC(=O)N2C`, for which the INHIBITION is 25.46%.

Turning to `Cc1ccc(CN2CC[C@@H]3O[C@@H](C(=O)N4CCN(C)CC4)C[C@@H]32)cc1`, the INHIBITION was 41.55%.

With `CCn1ccnc1CNCC1CCCN1c1cccnn1` (stereo not drawn), the INHIBITION was 39.92%.

Turning to `OCCc1cc(CC2(NCc3ccncc3)COC2)no1`, the INHIBITION is 24.64%.

With `N#Cc1ccc(N2CCN(c3cnccn3)CC2)c(C(F)(F)F)c1`, the INHIBITION is listed as -22.24%.

On to `Cn1cc(CN2CCC3(CC2)CN(c2cccnc2)C(=O)CO3)cn1`, for which the INHIBITION is reported as -56.25%.

In the case of `CC(C)c1cc(C(=O)NCCCN(C)C)nc(N2CCCC2)n1`, the INHIBITION came to 27.54%.

For `CC(=O)N[C@@H]1CN(C2CCN(c3ccccc3F)CC2)C[C@H]1C(C)C`, the INHIBITION is given as 7.67%.

With `O=C(NCC1CC1)[C@H]1C[C@H]2OCC[C@H]2N(Cc2ccsc2)C1`, the INHIBITION is given as -12.09%.

For the molecule `Cc1ncsc1C(=O)NC1CCN(Cc2ccc(C(F)(F)F)cc2)CC1`, the INHIBITION turned out to be 74.35%.

As for `COc1cccc2sc(N3CC(OC(C)=O)C3)nc12`, the INHIBITION was determined as -5.98%.

As for `Cc1nn(C)cc1Cn1c(=O)c(C)nc2ccccc21`, the INHIBITION is 21.57%.

On to `COCC1CN(CC2CC2)Cc2ncn(CC3CC3)c21` (stereo not drawn), for which the INHIBITION was -21.31%.

As to `CC(C)c1nn(CC(=O)N2CCCC2)c(=O)c2c1cnn2C(C)(C)C`, the INHIBITION is given as -10.09%.

Take `Cc1ccc(C)c(CC(=O)NC2CCCS(=O)(=O)C2)c1` (stereo not drawn): the INHIBITION was determined as 57.75%.

Consider `Cc1csc2c(=O)n3c(nc12)CCN(C(=O)c1ccnn1C)CC3`, for which the INHIBITION is 19.07%.

On to `O=C(C1COc2ccccc2C1)N(CCO)Cc1ccccc1` (stereo not drawn), for which the INHIBITION was -49.31%.

In the case of `CSc1nc(C)cc(N2CCC(c3ncc[nH]3)CC2)n1`, the INHIBITION is given as -69.92%.

For `Cc1cc(NC2CCc3ncnn3C2)n2nc(C(F)(F)F)nc2n1` (stereo not drawn), the INHIBITION stood at -30.02%.

As to `COc1ccc(-n2cnnc2CC2CCNCC2)cc1`, the INHIBITION is -22%.

Regarding `CCN1CC2(CCC1=O)CCN(Cc1cccc(OC(F)F)c1)CC2`, the INHIBITION is -1.38%.

Take `C1CCC(c2nn3c(C4CCCO4)nnc3s2)C1` (stereo not drawn): the INHIBITION turned out to be 79.8%.

With `COC(=O)CC(c1ccc(OC)c(OC)c1OC)c1c(O)n[nH]c1C` (stereo not drawn), the INHIBITION is -8.07%.

`CC/N=c1\nc(NCC)nc2n1C(O)(Nc1cc(Cl)ccc1Cl)CS2` (stereo not drawn): the INHIBITION turned out to be 28.5%.

As for `O=C1N(Cc2ccc(F)c(F)c2)CCCC12CCN(C1CCCC1)C2` (stereo not drawn), the INHIBITION is 23.18%.

As for `Cc1c(Cl)c(CN2CCCC2Cn2cncn2)nc2ccccc12` (stereo not drawn), the INHIBITION turned out to be -8.32%.
